TTR transcr act = TTR transcription activators in neuroblastoma reporter cells, primary screen, cell-based, luminescence, SH-SY5Y, TTR promoter Gaussia luciferase. 100% = recombinant luciferase protein wells. activation, % at 16.7 µM. 92,000 tested, 1.3% active;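 active = activation above the mean of all tested compounds plus 3 SD, cut at about 9.5% in these data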;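 also: cells exposed to compounds for one day before reading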
TTR inh HuH7 = TTR promoter reporter inhibitors in hepatoma cells, counter-screen for TTR transcription activator project, cell-based, luminescence, HuH7 hepatoma; shares compounds with TTR transcr act; HuH7 TTR promoter-Gaussia luciferase reporter; inhibition, % at 16.7 µM; 1,100 tested, 4% active; AID 1117279, 2014;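 active = average inhibition above the solvent-only control wells' mean plus 3 SD, cut at about 15% in these data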;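 also: inhibitors lower well luminescence so higher value means more inhibition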
TTR up confirm = TTR transcription activators, retest, confirmation, cell-based, luminescence, SH-SY5Y, triplicate. shares compounds with TTR transcr act. SHSY5Y TTR promoter Gaussia luciferase; 100% = purified Lucia enzyme wells, no cells. 1,100 tested, under 10 active. activation, % at 16.7 µM;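 active = mean activation above a set limit taken from the earlier primary screen, cut at about 11% in these data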
Hits are given with their value. Only a selection was taken, and hits are over-represented in it overall.

Results for N#Cc1ccc(C(=O)NCC(c2ccco2)N2CCCCC2)cc1 (centres undefined) ?
TTR transcr act: inactive

What do the screens show for `Cc1ccc(C(=O)Nc2ccc(OCc3ccccc3)cc2)s1`?
TTR transcr act: inactive

Results for O=C(COc1ccc(-n2cnnn2)cc1)Nc1ccc(F)cc1 ?
TTR transcr act: inactive

Results for COc1cccc(NC(=O)Cc2cccs2)c1 ?
TTR transcr act: inactive

What do the screens show for `CN(C)CC(CCC(CN(C)C)C(O)(c1ccccc1)c1ccccc1)C(O)(c1ccccc1)c1ccccc1` (centres undefined)?
TTR transcr act: 11; TTR inh HuH7: 53; TTR up confirm: inactive

How did O=C(N/N=C/C=C/c1ccccc1)c1n[nH]c2c1CCC2 do in these assays?
TTR transcr act: 11; TTR inh HuH7: inactive; TTR up confirm: inactive

How did CC(C)(C)CCNc1nc(-c2ccccn2)nnc1-c1ccccc1 do in these assays?
TTR transcr act: inactive

What do the screens show for `CC(C)CC1OC(C)Cc2[nH][nH]c(=O)c21` (centres undefined)?
TTR transcr act: inactive

How did CN1C2=N[C@@H](c3ccc4c(c3)OCO4)CC(=O)N2/C(=C\c2ccccc2)[C@H]1c1ccccc1 do in these assays?
TTR transcr act: inactive

What do the screens show for `O=C(Nc1ccc(F)cc1)OCc1cn(Cc2cc(F)ccc2F)nn1`?
TTR transcr act: inactive

How did COc1ccc(NC(=O)C(CCCCNC(=O)OC(C)(C)C)NC2(C(=O)NCCc3c[nH]c4ccccc34)CCCCC2)cc1 (centres undefined) do in these assays?
TTR transcr act: inactive

Results for CCOC(=O)[C@@]12CCCC=C1N(CCc1ccc(Cl)cc1)C(=O)[C@H]2CC(=O)NCCc1ccccc1OC ?
TTR transcr act: inactive

What do the screens show for `O=C(CCCN1C(=O)c2ccccc2C1=O)NCCN1C(=O)S/C(=C\c2cccs2)C1=O`?
TTR transcr act: inactive

What do the screens show for `COc1ccc(OC)c(CN2C(=O)CN(S(C)(=O)=O)CC2(C)c2nnnn2C2CCCC2)c1` (centres undefined)?
TTR transcr act: inactive

What do the screens show for `Cc1ccccc1-c1cc(C(=O)NCc2ccco2)n(CC2CC(c3cccnc3)=NO2)n1` (centres undefined)?
TTR transcr act: inactive

What do the screens show for `CCN1CCCCC(NC(=O)c2ccc(F)cc2)C1=O` (centres undefined)?
TTR transcr act: inactive

Results for COC(=O)c1ccc(NC(=O)c2cn(-c3cccc(C)n3)cn2)cc1 ?
TTR transcr act: 30; TTR inh HuH7: inactive; TTR up confirm: inactive

Results for COc1ccc(-c2noc(-c3ccoc3C)n2)cc1OC ?
TTR transcr act: inactive

How did Cc1ccccc1CN1CCSc2sccc2C1=O do in these assays?
TTR transcr act: inactive

How did Cc1c(Br)c(C(F)(F)F)nn1CC(=O)NCc1ccco1 do in these assays?
TTR transcr act: inactive

How did COc1cccc(Cn2cc(COC(=O)NCCc3c[nH]c4ccccc34)nn2)c1 do in these assays?
TTR transcr act: inactive

How did CC(Oc1ccccc1)C(=O)N1CCCc2ccccc21 (centres undefined) do in these assays?
TTR transcr act: 10.2; TTR inh HuH7: inactive; TTR up confirm: inactive

What do the screens show for `COc1cccc(CNc2ccc(F)c(Cl)c2)c1O`?
TTR transcr act: 13; TTR inh HuH7: inactive; TTR up confirm: inactive

Results for COC(=O)[C@]12C[C@H](CC(=O)NCCc3ccccc3OC)C(=O)N(Cc3cccc4ccccc34)C1=C[C@H](C(C)(C)C)O[C@@H]2C ?
TTR transcr act: inactive

Results for C[C@H]1C2CC(OC(=O)Nc3ccc(C(F)(F)F)cc3)C(C2)[C@H]2CCCCN21 (some centres undefined) ?
TTR transcr act: inactive

Results for CC(c1cccnc1)N(C(=O)Nc1ccccc1)C1CCCCC1 (centres undefined) ?
TTR transcr act: inactive

Results for c1cc2ccn(CC3CC3)c2cc1-c1ccc2ccn(CC3CC3)c2c1 ?
TTR transcr act: inactive

What do the screens show for `O=C(O)c1cc(-c2ccccc2)nn1CC1CC(c2cccnc2)=NO1` (centres undefined)?
TTR transcr act: 15; TTR inh HuH7: inactive; TTR up confirm: inactive

What do the screens show for `OCC1OC(n2nnc3ccccc32)C(O)C(O)C1O` (centres undefined)?
TTR transcr act: inactive

How did COc1ccc(/C=C/C(=O)NCc2ccc3c(c2)OCO3)cc1OC do in these assays?
TTR transcr act: inactive

What do the screens show for `O=C(O)CC1(CC(=O)NCc2cc(F)cc3c2OCOC3)CCCCC1`?
TTR transcr act: inactive

Results for CCOC(=O)CC1C(=O)NCCN1C(=O)Nc1ccccc1 (centres undefined) ?
TTR transcr act: 17.7; TTR inh HuH7: inactive; TTR up confirm: inactive

What do the screens show for `COc1ccc(Cc2nc3ccc(C(=O)N4CCCC4)cc3o2)cc1`?
TTR transcr act: inactive

How did O=C(NCCN1CCCC1)c1ccccc1Cl do in these assays?
TTR transcr act: inactive

Results for CC(C)(C)S(=O)N1Cc2cc(=O)n(Cc3ccccc3)cc2[C@H]1CCO (some centres undefined) ?
TTR transcr act: 11.0; TTR inh HuH7: inactive; TTR up confirm: inactive

How did CCOc1ccc(N2C(=O)C(C)CNC2=S)cc1 (centres undefined) do in these assays?
TTR transcr act: inactive

How did CCN1C(=O)[C@@H]2[C@@H](c3ccc(-c4ccc(C(C)=O)cc4)cc3)N3CCCC[C@@]3(C(=O)OC)[C@@H]2C1=O do in these assays?
TTR transcr act: 12.2; TTR inh HuH7: inactive; TTR up confirm: inactive

Results for CC(C)(C)NC(=O)[C@H](c1cccnc1)N(C(=O)c1ccco1)c1ccc(C(C)(C)C)cc1 ?
TTR transcr act: inactive

Results for CC1CCCN(CC(=O)N2c3ccccc3Sc3ccccc32)C1 (centres undefined) ?
TTR transcr act: 15; TTR inh HuH7: inactive; TTR up confirm: inactive

How did CNC(=O)CN(Cc1ccccc1)S(=O)(=O)c1ccccc1 do in these assays?
TTR transcr act: inactive

How did Cc1cc(C)c(C#N)c(SCC(=O)N2CCN(Cc3ccccc3)CC2)n1 do in these assays?
TTR transcr act: inactive

How did O=C(OCc1ccccc1F)c1cc2ccccc2cc1O do in these assays?
TTR transcr act: 10.7; TTR inh HuH7: inactive; TTR up confirm: inactive

Results for CC(=O)c1cc(-c2cccc(CO)c2)c(=O)n2c1CCC2 ?
TTR transcr act: inactive

What do the screens show for `C#CCNC(=O)C[C@H]1C[C@@]2(C(=O)OC)C(=C[C@H](C(C)(C)C)O[C@@H]2C)N(Cc2ccc(Cl)cc2Cl)C1=O`?
TTR transcr act: inactive

Results for COCCOC(=O)N(C)C[C@@H]1OCCCC[C@H](C)Oc2ccc(NC(=O)Nc3ccccc3)cc2C(=O)N([C@@H](C)CO)C[C@H]1C ?
TTR transcr act: inactive

What do the screens show for `COc1cc2c(cc1OC)[C@@H](NC(=O)CCc1ccccc1)[C@H](O)C2`?
TTR transcr act: inactive

Results for C=CCN(C(=O)[C@@H](C)[C@@H](O)c1ccc2ccccc2c1)c1ccccc1 ?
TTR transcr act: inactive

Results for Brc1ccc(-c2noc3c2-c2nc(C4CCCCC4)sc2CC3)cc1 ?
TTR transcr act: 13.8; TTR inh HuH7: inactive; TTR up confirm: inactive

What do the screens show for `FC(F)(F)c1cc(CNC2CCC23CCCCC3)ccc1Cl` (centres undefined)?
TTR transcr act: inactive

Results for CNC(=O)[C@@H]1CC=C[C@@H]2CCN(c3ccccc3)C(=O)[C@@H]21 ?
TTR transcr act: inactive

Screening results from PubChem.
